# Screening data (PubChem BioAssay)
# Only a selection was taken, and hits are over-represented in it overall.
# SARS PLP yeast – SARS-CoV PLP inhibition in yeast. Potency, µM (titrated, usually from 32.9 µM), for inactives: at the top dose activity, positive = growth rescue, actives largely listed as activators. S. cerevisiae expressing SARS-CoV PLpro, growth rescue. 0.19% of 330,000 active. AID 485353; calls by dose curve; note: potency is the fitted concentration of half-maximal effect; 0% is about no effect; nearly all actives have a fitted effect of over 55% in size
# Shiga toxin inh – blocks Shiga toxin action in Vero cells | Vero cells, Shiga toxin protein synthesis inhibition reporter | inhibition, % at 38.7 µM | 9.2% of 290,000 active; in the data active = inhibition mostly above about 28%, no sharp cut-off; inactive = mostly below about 43%; note: 0% is about no effect
# AmpC inh detg – blocks E. coli AmpC beta-lactamase in detergent assay | P00811 | AmpC hydrolysis of nitrocefin, absorbance 480 nm, 0.01% Triton | Potency, µM (doses to about 114 µM), for inactives: at the highest dose activity change, negative = inhibition, actives largely listed as inhibitors | 0.041% of 370,000 active;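 note: potency is the fitted concentration of half-maximal effect; 0% = no-compound wells and -100% = no-enzyme wells; nearly all actives have a fitted effect of over 25% in size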
# Target sequence (P00811 whole entry, looked up): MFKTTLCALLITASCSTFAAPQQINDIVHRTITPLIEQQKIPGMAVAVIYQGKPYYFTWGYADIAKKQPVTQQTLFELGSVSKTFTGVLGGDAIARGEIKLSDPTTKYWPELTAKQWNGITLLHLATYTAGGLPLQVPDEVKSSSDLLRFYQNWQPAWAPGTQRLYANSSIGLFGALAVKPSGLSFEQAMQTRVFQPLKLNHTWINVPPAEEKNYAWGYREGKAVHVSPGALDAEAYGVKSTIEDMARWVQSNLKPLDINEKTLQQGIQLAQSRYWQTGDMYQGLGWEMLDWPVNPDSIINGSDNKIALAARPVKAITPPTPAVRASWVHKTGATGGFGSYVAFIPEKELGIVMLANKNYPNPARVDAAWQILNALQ
#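 AmpC (5.3 nM in the dispensed reagent) in 20 mM phosphate pH 7.0 with 0.01% (detergent screen) or 0.0001% Triton X-100 was preincubated with compounds for 15 min at room temperature. Nitrocefin was then added from an 800 uM solution, and hydrolysis was followed at 480 nm.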
# AMA1-RON2 inh – disrupts binding of P. falciparum AMA1 to RON2 | 0.2% of 360,000 active | AlphaScreen AMA1-biotinylated RON2 peptide binding | Potency, µM (highest dose often 58.2 µM), for inactives: at the top dose activity change, negative = inhibition, actives largely listed as inhibitors;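 note: potency is the fitted concentration of half-maximal effect; 0% = vehicle wells and -100% = peptide control; nearly all actives have a fitted effect of over 45% in size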
#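 AMA1 (3D7) with his tag at 25 nM final met compounds first, then biotinylated RON2 peptide at 25 nM; detection used donor plus acceptor beads, 10 µg/mL apiece, read by AlphaScreen after 30 min at room temperature.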
# AmpC inh no detg – inhibitors of E. coli AmpC beta-lactamase without detergent | P00811 | AmpC nitrocefin hydrolysis, absorbance 480 nm, 0.0001% Triton | Potency, µM (titrated, usually from 57.1 µM), for the others: at the top dose activity change, negative = inhibition, most hits filed as inhibitors | 0.52% of 330,000 active;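 note: potency is the fitted concentration of half-maximal effect; plate controls were no compound for no effect and no enzyme for full effect; nearly all actives have a fitted effect of over 20% in size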
#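 AmpC (5.3 nM in the dispensed reagent) in 20 mM phosphate pH 7.0 with 0.01% (detergent screen) or 0.0001% Triton X-100 was preincubated with compounds for 15 min at room temperature. Nitrocefin was then added from an 800 uM solution, and hydrolysis was followed at 480 nm.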
# CHX counter-1 – affects cycloheximide protein synthesis inhibition readout, counter-screen | cell reporter, cycloheximide protein synthesis inhibition counterscreen | max response, % | 12% of 300,000 active | AID 2314; in the data active = max response mostly above about 13%, no sharp cut-off; inactive = mostly below about 14%; note: read at 38.3 µM for the half of the compounds with a filed dose; 0% is about no effect
# CHX counter-2 – counter-screen for Shiga toxin inhibitors: cycloheximide protein synthesis block; Potency, µM (top dose mostly 38.3 µM), inactives show top-dose activity (activation), actives largely listed as activators; shares compounds with Shiga toxin inh; Cycloheximide counterscreen, protein synthesis reporter, Shiga toxin assay; 3% of 510 active; calls by dose curve; note: potency is the fitted concentration of half-maximal effect; 0% is about no effect
# Numbers without * were called inactive; ? = inconclusive; . = no result shown; [ ] = remark or other dose. Unless noted, calls come from the whole dose curve; as a rule, active = well fitted curve in the direction sought with a large enough effect; inconclusive = small, poorly fitted or top-dose-only effect, or another doubt; inactive = no such curve, though single readings can be large; an effect the other way counts as inactive or inconclusive.
SMILES,SARS PLP yeast,Shiga toxin inh,AmpC inh detg,AMA1-RON2 inh,AmpC inh no detg,CHX counter-1,CHX counter-2
CN(C)C(CNC(=O)CCC(=O)c1ccc(Br)cc1)c1ccccc1 (stereo not given),-3%,38*,2%,17%,68%,11,-1%
COc1ccc(S(=O)(=O)NCCSc2ccc(C)cc2)cc1OC,1%,5,-12%,1%,-3%,0,.
COc1cc(OC)cc(-n2nc(C(=O)N3CC(C)CC(C)C3)c3ccccc3c2=O)c1 (stereo not given),14%,23*,?,-9%,-12%,-3,-2%
Cc1cccc(C(=O)O/N=C2\CCS(=O)(=O)c3sccc32)c1,9%,-5,-1%,12%,-28%,16,.
C[C@H]1CCC(=O)N([C@H](CC#N)Cc2ccccc2)CC1,8%,-7,?,-3%,119%,-1,.
CCOC(=O)C1=C(O)/C(=C\c2ccc(CNC(=O)C(=O)Nc3ccccc3)o2)N=C1C,-3%,42*,11%,-18%,10%,4,1%
O=C(Nc1ncc2c(n1)-c1ccccc1CC2)c1cccc(Cl)c1,-22%,33*,-11%,7%,-19%,2,?
COc1cccc(NC(=O)CCC(=O)Nc2cccc(OC)c2)c1,14%,19,-3%,3%,-21%,-2,.
CN(CC(=O)Nc1ccc(Br)cc1)S(=O)(=O)c1cccc2nsnc12,.,.,0%,.,.,.,.
CC(=O)c1c(C)[nH]c(C(=O)NCc2ccccc2Cl)c1C,1%,31,1%,-4%,-24%,4,.
COc1ccccc1C(=O)OCCN=C1NS(=O)(=O)c2ccccc21,3%,7,-14%,6%,-19%,-7,.
Cc1sc2ncnc(OCC(=O)c3ccc(S(=O)(=O)N4CCCC4)cc3)c2c1C,-15%,-11,-13%,-10%,28%,-3,.
Clc1nssc1=Nc1ccc(Br)cc1,-20%,59*,-5%,-25%,-31%,11,5%
Cc1ccc2c(N)[nH]nc2n1,-1%,82*,-5%,3%,4%,11,-1%
COc1ccc(C(=O)CSc2nnc(C(CO)NC(=O)c3ccc(OC)cc3)n2C)cc1 (stereo not given),6%,64*,?,3%,34%,-2,-3%
COc1cc2c(cc1NC(=O)CN(C)Cc1ccc(OC)c(OC)c1)oc1ccccc12,-22%,12,5%,-6%,86%,0,.
CC(C)(C)NC(=O)c1ccc(COc2ccccc2Br)o1,-16%,34*,2%,-5%,20%,8,1%
O=C(C[C@@H]1C/C=C\CC[C@@H](Cc2ccc(F)cc2)C(=O)OC[C@@H](Cc2ccccc2)NC1=O)NCCO,1%,.,.,3%,283%,.,.
COc1ccccc1NC(=O)Cc1nnc(SCC(=O)Nc2ccc(F)cc2F)n1C,1%,2,0%,-7%,-2%,-2,.
Cc1nonc1OCCCNc1ccc([N+](=O)[O-])cc1Cl,0%,116*,-1%,-5%,-22%,14,?
NC(=O)c1cccc([N+](=O)[O-])c1,3%,.,6%,-5%,-8%,.,.
CCN(CC)S(=O)(=O)c1ccc(C(=O)NCCc2ccccn2)cc1,-2%,45*,-4%,6%,-19%,11,3%
COc1cc(/C=C/C(=O)c2ccc3c(c2)OCO3)cc(OC)c1OC,-1%,.,3%,-5%,21%,.,.
Cc1ccccc1C(=O)NN1CCOCC1,1%,21*,-9%,1%,-22%,-1,-1%
COc1ccccc1C(=O)Nc1ccc(N2CCN(C(C)=O)CC2)cc1,0%,53*,-11%,1%,-2%,2,-2%
O=C(CSc1nc(=O)n2ccccc2n1)N1CCCc2ccccc21,1%,.,0%,12%,-8%,.,.
CCc1ccccc1NC(=O)Cn1nnc(-c2cccs2)n1,2%,49*,-6%,0%,-26%,-4,0%
